Measured values published in PubChem BioAssay AID1159580 (chemical genetic matrix, 2015).
The campaign covered roughly 5,500 compounds. About 2,000 (36%) were called active. Roughly 18% stayed inconclusive and do not appear here. Cut-off read from the data, not from the text of the source: active = normalized growth mostly below about 0.91 (no sharp cut-off); inconclusive = no clear call, values can overlap the other calls; inactive = mostly above about 0.92. The list shows a part of the results.

Experiment: chemical genetic growth profiling, strain panel (AID 1159580);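 note: tested at 20 µM; growth read once vehicle control cultures reached saturation at 30 °C; 1 = growth at the plate median or of vehicle wells; lower values mean less growth of the strain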
Conditions: growth OD

Measured: normalized growth

CCCCCCCCCCC[C@@H](C[C@H]1OC(=O)[C@H]1CCCCCC)OC(=O)[C@@H](CC(C)C)NC=O
inactive: S. cerevisiae deletion strains, locus YJR043C, strain POL32, active compounds read low 1.03 | S. cerevisiae deletion strains, locus YJR075W, strain HOC1, active compounds read low 1.06 | S. cerevisiae deletion strains, locus YKL009W, strain mrt4, active compounds read low 0.996 | S. cerevisiae deletion strains, locus YKL068W, active compounds read low 1 | S. cerevisiae deletion strains, locus YKL085W, strain MDH1 (second series), active compounds read low 1.02 | S. cerevisiae deletion strains, locus YKL085W, strain MDH1, active compounds read low 1.02 | S. cerevisiae deletion strains, locus YKL160W, strain elf1, active compounds read low 0.988 | S. cerevisiae deletion strains, locus YKL190W, strain CNB1, active compounds read low 1.03 | S. cerevisiae deletion strains, locus YKR001C, strain vps1, active compounds read low 1.03 | S. cerevisiae deletion strains, locus YKR026C, strain gcn3, active compounds read low 1.03 | S. cerevisiae deletion strains, locus YKR091W, strain srl3, active compounds read low 1.05 | S. cerevisiae deletion strains, locus YLL001W, strain dnm1, active compounds read low 1.04 | S. cerevisiae deletion strains, locus YLL026W, active compounds read low 0.997 | S. cerevisiae deletion strains, locus YLL041C, strain sdh2, active compounds read low 1.03 | S. cerevisiae deletion strains, locus YLR027C, strain aat2, active compounds read low 1.03 | S. cerevisiae deletion strains, locus YLR039C, strain RIC1, active compounds read low 1.03 | S. cerevisiae deletion strains, locus YLR058C, strain SHM2, active compounds read low 1.04 | S. cerevisiae deletion strains, locus YLR102C, strain apc9, active compounds read low 1.01 | S. cerevisiae deletion strains, locus YLR221C, strain rsa3, active compounds read low 1.03 | S. cerevisiae deletion strains, locus YLR258W, strain gsy2, active compounds read low 1.03 | S. cerevisiae deletion strains, locus YLR262C, strain YPT6 (second series), active compounds read low 1.1 | S. cerevisiae deletion strains, locus YLR262C, strain YPT6, active compounds read low 1.07 | S. cerevisiae deletion strains, locus YLR268W, strain sec22, active compounds read low 1.02 | S. cerevisiae deletion strains, locus YLR320W, strain mms22, active compounds read low 1.05 | S. cerevisiae deletion strains, locus YLR330W, strain CHS5, active compounds read low 1.03 | S. cerevisiae deletion strains, locus YLR342W, strain FKS1 (second series), active compounds read low 1.02 | S. cerevisiae deletion strains, locus YLR342W, strain FKS1, active compounds read low 1.01 | S. cerevisiae deletion strains, locus YLR357W, strain rsc2, active compounds read low 1.09 | S. cerevisiae deletion strains, locus YLR370C, strain arc18, active compounds read low 1.03 | S. cerevisiae deletion strains, locus YLR371W, strain rom2, active compounds read low 1.01 | S. cerevisiae deletion strains, locus YLR384C, strain iki3, active compounds read low 1.03 | S. cerevisiae deletion strains, locus YLR418C, strain cdc73, active compounds read low 1.03 | S. cerevisiae deletion strains, locus YML016C, strain PPZ1, active compounds read low 1.04 | S. cerevisiae deletion strains, locus YML032C, strain rad52, active compounds read low 1.04 | S. cerevisiae deletion strains, locus YML120C, strain ndi1, active compounds read low 1.02 | S. cerevisiae deletion strains, locus YML124C, strain tub3, active compounds read low 1.01 | S. cerevisiae deletion strains, locus YMR058W, strain fet3, active compounds read low 1.06 | S. cerevisiae deletion strains, locus YMR078C, strain ctf18, active compounds read low 1.03 | S. cerevisiae deletion strains, locus YMR125W, strain sto1, active compounds read low 1.05 | S. cerevisiae deletion strains, locus YMR129W, active compounds read low 1.02 | S. cerevisiae deletion strains, locus YMR205C, strain PFK2, active compounds read low 1.02 | S. cerevisiae deletion strains, locus YMR223W, strain ubp8, active compounds read low 1.03 | S. cerevisiae deletion strains, locus YMR231W, strain pep5, active compounds read low 1.05 | S. cerevisiae deletion strains, locus YMR263W, strain SAP30, active compounds read low 1.04 | S. cerevisiae deletion strains, locus YMR307W, strain GAS1, active compounds read low 1.05 | S. cerevisiae deletion strains, locus YNL067W, strain RPL9B, active compounds read low 1.04 | S. cerevisiae deletion strains, locus YNL071W, strain lat1, active compounds read low 1.02 | S. cerevisiae deletion strains, locus YNL128W, strain TEP1, active compounds read low 1.02 | S. cerevisiae deletion strains, locus YNL153C, strain GIM3, active compounds read low 1.04 | S. cerevisiae deletion strains, locus YNL209W, strain ssb2, active compounds read low 1.06 | S. cerevisiae deletion strains, locus YNL233W, strain BNI4, active compounds read low 1.03 | S. cerevisiae deletion strains, locus YNL248C, strain rpa49, active compounds read low 1.06 | S. cerevisiae deletion strains, locus YNL250W, strain rad50, active compounds read low 1.03 | S. cerevisiae deletion strains, locus YNL271C, strain bni1, active compounds read low 1.02 | S. cerevisiae deletion strains, locus YNL298W, strain CLA4, active compounds read low 1.03 | S. cerevisiae deletion strains, locus YNL307C, strain MCK1, active compounds read low 1.03 | S. cerevisiae deletion strains, locus YNL322C, strain KRE1 (second series), active compounds read low 1.03 | S. cerevisiae deletion strains, locus YNL322C, strain KRE1, active compounds read low 1.04 | S. cerevisiae deletion strains, locus YNR049C, strain mso1, active compounds read low 1.04 | S. cerevisiae deletion strains, locus YNR052C, strain pop2, active compounds read low 1.03 | S. cerevisiae deletion strains, locus YOL006C, strain TOP1, active compounds read low 1.08 | S. cerevisiae deletion strains, locus YOL012C, strain htz1 1.37 | S. cerevisiae deletion strains, locus YOL147C, strain pex11, active compounds read low 1.02 | S. cerevisiae deletion strains, locus YOR001W, strain rrp6, active compounds read low 1.03 | S. cerevisiae deletion strains, locus YOR061W, strain CKA2, active compounds read low 1.03 | S. cerevisiae deletion strains, locus YOR069W, strain VPS5, active compounds read low 1.02 | S. cerevisiae deletion strains, locus YOR070C, strain gyp1, active compounds read low 1.04 | S. cerevisiae deletion strains, locus YOR080W, strain dia2, active compounds read low 0.999 | S. cerevisiae deletion strains, locus YOR083W, strain WHI5, active compounds read low 1.04 | S. cerevisiae deletion strains, locus YOR106W, strain vam3, active compounds read low 1.03 | S. cerevisiae deletion strains, locus YOR136W, strain idh2, active compounds read low 1.03 | S. cerevisiae deletion strains, locus YOR144C, strain elg1, active compounds read low 1.02 | S. cerevisiae deletion strains, locus YOR184W, strain ser1, active compounds read low 1 | S. cerevisiae deletion strains, locus YOR265W, strain rbl2, active compounds read low 1.05 | S. cerevisiae deletion strains, locus YOR270C, strain vph1, active compounds read low 1.11 | S. cerevisiae deletion strains, locus YOR290C, strain snf2, active compounds read low 1.05 | S. cerevisiae deletion strains, locus YOR316C, strain cot1, active compounds read low 1.01 | S. cerevisiae deletion strains, locus YPL051W, strain arl3, active compounds read low 1.06 | S. cerevisiae deletion strains, locus YPL055C, strain LGE1, active compounds read low 1.04 | S. cerevisiae deletion strains, locus YPL078C, strain atp4, active compounds read low 1.08 | S. cerevisiae deletion strains, locus YPL106C, strain sse1, active compounds read low 1.05 | S. cerevisiae deletion strains, locus YPL240C, strain hsp82, active compounds read low 1.02 | S. cerevisiae deletion strains, locus YPL241C, strain CIN2, active compounds read low 1.03 | S. cerevisiae deletion strains, locus YPR119W, strain clb2, active compounds read low 0.996 | S. cerevisiae deletion strains, locus YPR141C, strain kar3, active compounds read low 1.02 | S. cerevisiae deletion strains, locus YPR163C, strain tif3, active compounds read low 1.03 | S. cerevisiae deletion strains, locus YPR167C, strain met16, active compounds read low 1.01 | S. cerevisiae deletion strains, strain wtn01, active compounds read low 1.01 | S. cerevisiae strains, strain wild type, active compounds read low 1.04
